outcome, Potency and max response data for 26 compounds are collected here from PubChem BioAssay (Tox21).

Values joined by “and” are separate entries in the source; they are usually repeats but may differ in a detail not shown here. Equal values may be shown once. A number with no mark means an inactive call. Records with an inconclusive call do not appear. A structure can be active in one record and inactive in another. Active and inactive are the calls of the source. Calls follow the shape of the dose curve; as a rule, active = well fitted curve in the direction sought with a large enough effect in the repeat runs; inconclusive = weak or mixed curves; inactive = no such curve, though single readings can be large; an effect the other way counts as inactive or inconclusive.

The nature of assay [1]: qHTS RealTime-Glo MT Cell Viability Assay in HepG2 cells - 24 hour (AID 1224867). Also: nearly all actives have a fitted effect of over 50% in size. The method in brief: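 HepG2 cells were seeded at 600 cells/well together with NanoLuc luciferase and a cell-permeant prosubstrate, preincubated 5 h at 37 C/5% CO2, then pin-dosed with compounds in DMSO. Nonlytic luminescence from viable cells was read at each time point.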
A general note: Quantitative high-throughput screening tests each substance at several concentrations.

The nature of assay [2]: qHTS RealTime-Glo MT Cell Viability Assay in HEK293 cells - 32 hour (AID 1224868). Also: nearly all actives have a fitted effect of over 50% in size. Also: potency is read from the fitted curve at half-maximal effect. The method in brief:
(§1)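 HEK293 cells were seeded at 600 cells/well together with NanoLuc luciferase and cell-permeant prosubstrate, preincubated 5 h at 37 C/5% CO2, then given compound in DMSO by pintool. Luminescence from viable-cell prosubstrate reduction was read repeatedly over 40 h.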

The nature of assay [3]: A CellTox Green Cytotoxicity Assay to monitor cytotoxicity in HEK293 cells - 0 hour (AID 1224869). Also: nearly all actives have a fitted effect of over 50% in size. The method in brief:
(§2)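 Real-time, in one plate: 600 HEK293 cells/well with dead-cell DNA dye, pinned compound after 5 h, 37 C incubation over 40 h; viable cells give no appreciable fluorescence.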

Assay [4] is described as follows: qHTS RealTime-Glo MT Cell Viability Assay in HepG2 cells - 40 hour (AID 1224870). Also: nearly all actives have a fitted effect of over 50% in size. The method in brief:
(§3)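 HepG2 cells mixed with RealTime-Glo MT reagents (NanoLuc plus cell-permeant prosubstrate) were seeded at 600 cells/well, incubated 5 h at 37 C/5% CO2, then pinned with compounds in DMSO; nonlytic luminescence tracked viability during 40 h treatment.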

Assay [5] can be described thus: A CellTox Green Cytotoxicity Assay to monitor cytotoxicity in HEK293 cells - 40 hour (AID 1224871). Also: nearly all actives have a fitted effect of over 45% in size. The procedure, abridged: as §2
Assay [6] is described as follows: qHTS RealTime-Glo MT Cell Viability Assay in HEK293 cells - 16 hour (AID 1224872). Also: nearly all actives have a fitted effect of over 50% in size. Also: potency is read from the fitted curve at half-maximal effect. The procedure, abridged:
as §1

Assay [7] in a line: qHTS RealTime-Glo MT Cell Viability Assay in HepG2 cells - 8 hour (AID 1224873). Also: nearly all actives have a fitted effect of over 55% in size. The procedure, abridged:
as §3

Assay [8] can be described thus: qHTS RealTime-Glo MT Cell Viability Assay in HEK293 cells - 40 hour (AID 1224874). Also: nearly all actives have a fitted effect of over 50% in size. Also: potency is read from the fitted curve at half-maximal effect. Particulars: RealTime-Glo luminescence; max response: hits give low values. The procedure, abridged: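 Kinetic, non-lysing viability readout. Seed HEK293 (600/well) with reagent, incubate 5 h at 37 C/5% CO2, pin 23 nL compound in DMSO, incubate at 37 C, read luminescence at 0, 8, 16, 24, 32, 40 h.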
% is scaled to controls: 0 for no effect and ±100 for the full control effect.

On to `CC1CCC(C(C)C)C(O)C1` (stereo not given), for which the result in assay [1], in assay [3], in assay [4] and in assay [7] was inactive. Besides, the Potency result in assay [2], in assay [5] and in assay [6] was “inactive” in each case. Besides, in assay [8], the max response is -2.01% and 1.75%.

For the compound `O=C(O)c1cc(O)c(O)c(O)c1`, the call in assay [1], in assay [3] and in assay [4] was inactive. The Potency entry in assay [2], in assay [5] and in assay [6] was “inactive” in each case. Further, the max response in assay [8] is -26.7% and 2.18%.

As for `CCCCCC1=CCCC1=O`, the result in assay [1], in assay [3], in assay [4] and in assay [7] was inactive. Besides, the Potency entry in assay [2], in assay [5] and in assay [6] was “inactive” throughout. In assay [8], the max response was 5.34% and -3.52%.

Turning to `CCCCCCCCCCCCS`, the compound was called inactive in assay [1], in assay [3], in assay [4] and in assay [7]. For the same compound, the Potency entry in assay [2], in assay [5] and in assay [6] was “inactive” in each case. The max response in assay [8] is 0.961% and 6.67%.

As to `COc1cc(Cc2cnc(N)nc2N)cc(OC)c1OC`, the result in assay [1], in assay [3], in assay [4] and in assay [7] was inactive. The Potency entry in assay [2], in assay [5] and in assay [6] was “inactive” in each case. In addition, the max response in assay [8] was -23% and -15.6%.

In the case of `CC(c1cc2ccccc2s1)N(O)C(N)=O` (stereo not given), the outcome in assay [1], in assay [3], in assay [4] and in assay [7] was inactive. Also, the Potency entry in assay [2], in assay [5] and in assay [6] was “inactive” throughout. In addition, in assay [8], the max response is -14.9% and -8.57%.

Turning to `O=c1[nH]c(=O)n([C@H]2CCCO2)cc1F`, the result in assay [1], in assay [3] and in assay [4] was inactive. The Potency entry in assay [2], in assay [5] and in assay [6] was “inactive” each time. Further, the max response in assay [8] was -9.43% and 1.8%.

Regarding `CC(O)COCC(C)O` (stereo not given), the compound was called inactive in assay [1], in assay [3], in assay [4] and in assay [7]. Also, the Potency result in assay [2] and in assay [6] was “inactive” each time.

For `CCCCCCCC(=O)OC`, the compound was called inactive in assay [1], in assay [3], in assay [4] and in assay [7]. Also, the Potency result in assay [2], in assay [5] and in assay [6] was “inactive” in each case.

Consider `C=C(C)C(=O)Nc1ccc(Cl)c(Cl)c1`, for which the compound was called inactive in assay [1], in assay [3], in assay [4] and in assay [7]. In addition, the Potency in assay [2] is 19.7 µM (active) and 21.8 µM (active); in assay [6], 22.1 µM (active) and 21.8 µM (active). Further, in assay [5], the Potency result was “inactive”.

Turning to `C/C=C1/CC2C=CC1C2` (stereo not given), the call in assay [1], in assay [3], in assay [4] and in assay [7] was inactive. Moreover, the Potency result in assay [2], in assay [5] and in assay [6] was “inactive” in each case. Besides, the max response in assay [8] was 4% and 6.36%.

Take `O=c1[nH]c(=O)n([C@H]2C[C@H](O)[C@@H](CO)O2)cc1Br`: the outcome in assay [1], in assay [3], in assay [4] and in assay [7] was inactive. In addition, the Potency result in assay [2], in assay [5] and in assay [6] was “inactive” throughout. In addition, the max response in assay [8] is 0.308%.

As to `C#CCN(C)Cc1ccccc1`, the result in assay [1], in assay [3], in assay [4] and in assay [7] was inactive. The Potency entry in assay [2] and in assay [6] was “inactive” throughout.

`O=[N+]([O-])c1ccc(/C=C/c2ccc([N+](=O)[O-])cc2S(=O)(=O)O)c(S(=O)(=O)O)c1`: the compound was classed as inactive in assay [1], in assay [3] and in assay [7]. The Potency result in assay [2], in assay [5] and in assay [6] was “inactive” in each case.

With `C=CCNC(N)=S`, the call in assay [1] and in assay [3] was inactive. Also, the Potency result in assay [2], in assay [5] and in assay [6] was “inactive” each time. In addition, the max response in assay [8] was -13.5% and 2.87%.

With `CC1CCC2CC1C2(C)C` (stereo not given), the compound was called inactive in assay [1], in assay [3] and in assay [7]. Further, the Potency entry in assay [2] and in assay [6] was “inactive” each time. Besides, in assay [8], the max response is -4.21% and 10.8%.

Turning to `O=C(O)[C@H](O)[C@@H](O)[C@H](O)[C@H](O)CO`, the outcome in assay [1], in assay [4] and in assay [7] was inactive. For the same compound, the Potency entry in assay [2] and in assay [6] was “inactive” each time.

Turning to `c1c[nH]cn1`, the call in assay [1], in assay [3], in assay [4] and in assay [7] was inactive. The Potency result in assay [2] and in assay [6] was “inactive” each time.

Turning to `OCCOCCN1CCN(C2=Nc3ccccc3Sc3ccccc32)CC1`, the compound was called inactive in assay [1] and in assay [3]. Also, the Potency entry in assay [2], in assay [5] and in assay [6] was “inactive” each time. Further, the Potency in assay [8] was 9.52 µM (active). In assay [8], the max response is -19.6%.

For `C[Si](O[Si](C)(C)C)O[Si](C)(C)C`, the compound was called inactive in assay [1] and in assay [3]. Moreover, the Potency result in assay [2], in assay [5] and in assay [6] was “inactive” each time.

For `Cc1occc(=O)c1O`, the outcome in assay [1], in assay [3] and in assay [7] was inactive. The Potency entry in assay [2], in assay [5] and in assay [6] was “inactive” each time. For the same compound, in assay [8], the max response was -7.52% and -0.505%.

Turning to `CCN(CC)c1ccc(C(=O)c2ccccc2C(=O)O)c(O)c1`, the call in assay [1], in assay [3], in assay [4] and in assay [7] was inactive. The Potency result in assay [2] and in assay [6] was “inactive” throughout. Besides, in assay [8], the max response is -1.39% and 2.11%.

Turning to `CN(C)CCC(c1ccc(Cl)cc1)c1ccccn1` (stereo not given), the result in assay [1] and in assay [3] was inactive. For the same compound, the Potency result in assay [2] and in assay [6] was “inactive” each time. For the same compound, the max response in assay [8] is -8.75% and -11.3%.

`Oc1cccc2ccccc12`: the compound was called inactive in assay [1], in assay [3], in assay [4] and in assay [7]. In addition, the Potency entry in assay [2] and in assay [6] was “inactive” in each case.

Take `CCCCC(CC)CO` (stereo not given): the call in assay [1], in assay [3] and in assay [4] was inactive. Moreover, the Potency result in assay [2] and in assay [6] was “inactive” in each case. In assay [8], the max response was 6.29% and 2.53%.

As to `O=C(O)c1cc(C(=O)O)cc(S(=O)(=O)O)c1`, the outcome in assay [1], in assay [3], in assay [4] and in assay [7] was inactive. For the same compound, the Potency entry in assay [2] and in assay [6] was “inactive” throughout. Besides, in assay [8], the max response is -1.84% and 1.2%.
